Here are results for 59 compounds from PubChem BioAssay AID504847 (National Center for Advancing Translational Sciences (NCATS), 2011).

Where “and” joins values, the source holds several entries; their conditions need not be identical. Equal entries are not always repeated. The campaign covered roughly 400,000 compounds. About 3,700 (0.93%) were called active. About 3% were inconclusive and are not listed. The call rests on the fitted dose curve; in most records, active means well fitted inhibition curve with a large enough effect; inconclusive means small, poorly fitted or top-dose-only effect, or another doubt; inactive means no such curve, though single readings can be large or run the other way. For the sample, actives were picked, then their nearest neighbours and some compounds at random.
On the % scale 0 is the no-effect control and ±100 the full control effect; potency means the concentration at half of the fitted maximal effect.

The assay deals with Vitamin D3 receptor (Homo sapiens) (UniProt P11473). The assay is described as follows: Inhibitors of the vitamin D receptor (VDR): qHTS. The settings on record: VDR-SRC2-3 peptide fluorescence polarization, 2 h; max response, negative = inhibition: hits give low values. Put shortly: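 Inhibition of the VDR/SRC2-3 peptide interaction is quantified by fluorescence polarization. Compounds (23 nl, pintool) incubate with the reagents for 2 hours at ambient room temperature.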
Vitamin D3 receptor (Homo sapiens), sequence (P11473 whole entry, looked up): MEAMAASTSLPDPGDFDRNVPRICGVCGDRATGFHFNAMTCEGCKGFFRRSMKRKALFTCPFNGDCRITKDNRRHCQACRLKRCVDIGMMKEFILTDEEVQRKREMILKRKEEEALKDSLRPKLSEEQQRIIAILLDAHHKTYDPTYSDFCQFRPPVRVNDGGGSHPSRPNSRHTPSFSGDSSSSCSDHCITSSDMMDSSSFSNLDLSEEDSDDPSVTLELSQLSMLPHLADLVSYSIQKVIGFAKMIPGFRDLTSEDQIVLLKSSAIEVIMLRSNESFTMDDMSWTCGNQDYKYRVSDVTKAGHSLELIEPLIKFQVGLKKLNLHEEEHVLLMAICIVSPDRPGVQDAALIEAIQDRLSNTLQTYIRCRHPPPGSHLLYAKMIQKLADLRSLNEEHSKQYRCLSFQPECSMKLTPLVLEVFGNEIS
For orientation: qHTS replaces the single test concentration by a dilution series.
With `CCc1ccccc1N1CC(c2nc3ccccc3n2CCCCOc2ccccc2)CC1=O` (centres undefined), the max response, negative = inhibition is 13.5% (inactive).

As for H-EHIPA-OH, the max response, negative = inhibition is 2.51% (inactive).

For `COc1ccccc1NC(=O)C(=O)c1cc(C)n(-c2ccccc2F)c1C`, the max response, negative = inhibition was 14.8% (inactive).

In the case of `Cc1ccc(-n2c(N)c(C(=O)N3CCOCC3)sc2=S)c(C)c1`, the Potency is 79.4 µM (active).

Regarding `COc1cccc(NC(=O)CSC2=Nc3ccccc3C3=NC(CC(=O)NC4CCCCC4)C(=O)N23)c1` (centres undefined), the max response, negative = inhibition was 1.75% (inactive).

Regarding `CCn1cc(C(=O)NCc2ccc(C)cc2)c(=O)c2cc(S(=O)(=O)N3CCc4ccccc4C3)ccc21`, the max response, negative = inhibition is -10.3% (inactive).

As for `COc1ccc(-c2cc(=O)oc3cc(OCC(=O)N[C@@H](Cc4c[nH]c5ccccc45)C(=O)O)ccc23)cc1`, the max response, negative = inhibition is -24.6% (inactive).

Regarding `COc1ccc(N2CCN(c3nc(-c4ccccc4F)nc4ccccc34)CC2)cc1`, the max response, negative = inhibition was 21.1% (inactive).

For `O=c1c(=O)n(Cc2c(F)cccc2Cl)ccn1Cc1ccccc1`, the max response, negative = inhibition is -1.19% (inactive).

Turning to `CCc1ccccc1NC(=O)Cn1c(=O)n(CC2CCC(C(=O)NCCc3ccccc3)CC2)c(=O)c2ccccc21` (centres undefined), the max response, negative = inhibition is -18.5% (inactive).

Take `O=C(/C=C/c1ccccc1)c1ccccc1O`: the Potency was 17.8 µM (active).

Regarding `COC(=O)c1nc(NC(=O)c2ccccc2)n[nH]1`, the max response, negative = inhibition was -20% (inactive).

With `CCOc1ccc(-n2c(N)c(C(=O)NCC3CCCO3)sc2=S)cc1` (centres undefined), the Potency is 79.4 µM (active).

`NCCCNC(=S)NCCCN(Cc1ccc(Cl)cc1)c1ccc(Br)cn1`: the max response, negative = inhibition is -24.7% (inactive).

`COc1ccc2c(c1)c(N1CCCC1=O)c(C(=O)Nc1ccccc1C(F)(F)F)n2C`: the max response, negative = inhibition was 13.2% (inactive).

Regarding `COc1ccc(N=C2C=CC(=O)O2)cc1`, the Potency was 79.4 µM (active).

In the case of `COc1ccccc1-c1cc(C(F)(F)F)nc(S(=O)(=O)CCCC(=O)Nc2ccc(F)cc2F)n1`, the Potency is 56.2 µM (active).

As to `CCCCCCCC1=Cc2ccc(F)cc2C(C(C(=O)OC)C(=O)OC)N1C(=O)OC` (centres undefined), the max response, negative = inhibition was 2.51% (inactive).

For the compound `CCOC(=O)c1ccc(-c2ccc(/C=C(\C#N)C(=O)Nc3ccc(OCC)cc3)o2)cc1`, the max response, negative = inhibition is -4.51% (inactive).

For `COc1ccccc1CNC(=O)Cn1nc(C)c2nn(-c3ccc(Cl)cc3)c(C)c2c1=O`, the max response, negative = inhibition was 3.2% (inactive).

As to `Cc1ccc(-c2nc3cccc(C)n3c2Nc2ccc3c(c2)OCCO3)cc1`, the max response, negative = inhibition is -25.9% (inactive).

With `N#Cc1c(-c2ccc(F)cc2)nc(-c2ccccc2)[nH]c1=O`, the max response, negative = inhibition was 13.1% (inactive).

Consider `O=C(/C=C(O)/C=C/c1ccc(O)cc1)/C=C/c1ccc(O)cc1`, for which the max response, negative = inhibition was -24.8% (inactive).

Consider `COc1cc(CNCCSc2nnnn2C)ccc1OCc1ccc(Cl)cc1Cl`, for which the max response, negative = inhibition was 1.83% (inactive).

On to `Cc1nc(-c2ccccc2)sc1C(=O)/C=C/c1ccccc1`, for which the Potency was 79.4 µM (active).

With `O=C(Nc1cc(C(=O)Nc2ccc(S(=O)(=O)O)cc2)cc(C(=O)Nc2ccc(S(=O)(=O)O)cc2)c1)Nc1cc(C(=O)Nc2ccc(S(=O)(=O)O)cc2)cc(C(=O)Nc2ccc(S(=O)(=O)O)cc2)c1`, the max response, negative = inhibition is 4.66% (inactive).

In the case of `CCOC(=O)c1cc(NC(=O)c2ccc(F)cc2)c(=O)n2c1oc1ccccc12`, the max response, negative = inhibition was 4.45% (inactive).

As for `CCOC(=O)c1ccc(NC(=O)C2CC(=O)N(c3ccc4c(c3)OCCO4)C2)cc1` (centres undefined), the max response, negative = inhibition was -6.01% (inactive).

Consider `Cc1cc(C)c(NC(=O)CN2C(=O)c3cccnc3Oc3ccc(Cl)cc32)c(C)c1`, for which the max response, negative = inhibition was 7.84% (inactive).

Turning to `C#CCN1C(=O)C(O)(CC(=O)c2cc(OC)ccc2OC)c2ccccc21` (centres undefined), the max response, negative = inhibition was -3.89% (inactive).

In the case of `COc1cc(CNC2CCCC2)c(Br)cc1OCc1ccccc1`, the max response, negative = inhibition is 18.9% (inactive).

Regarding `O=C(Nc1cccc2cccnc12)C(F)(F)F`, the max response, negative = inhibition was 3.86% (inactive).

Consider `CC1=C/C(=N\OS(=O)(=O)c2ccccc2)C=CC1=O`, for which the Potency is 31.6 µM (active).

For the compound `Nc1nc2nc(Cl)[nH]c2c(=O)[nH]1`, the max response, negative = inhibition is -11.6% (inactive).

On to `CC(C)Oc1ccc(NC(=O)c2cc3ccccc3o2)cc1`, for which the max response, negative = inhibition is 10.8% (inactive).

Turning to `CC(=O)OCC(=O)[C@@]1(O)CCC2C3CCC4=CC(=O)CC[C@]4(C)C3C(=O)C[C@]21C` (some centres undefined), the max response, negative = inhibition was -10.5% (inactive).

`CCOC(=O)c1c(NC(=O)COc2cc(C)ccc2C(C)C)sc(C)c1C`: the Potency is 39.8 µM (active).

As to `Cc1c(-c2nc(-c3ccc4c(c3)OCO4)no2)nnn1-c1ccc(Br)cc1F`, the max response, negative = inhibition is 14.1% (inactive).

For `CCCCc1nnc(NC(=O)CSc2nc(C)cc(=O)[nH]2)s1`, the max response, negative = inhibition is -6.96% (inactive).

Regarding `COc1cccc(-c2cc(C(=O)Nc3ccc(C)cc3)[nH]n2)c1`, the max response, negative = inhibition is -3.16% (inactive).

For `O=C(Nc1ccc2nc(SCC(=O)N3CCc4ccccc43)sc2c1)c1ccccc1F`, the max response, negative = inhibition was 0.401% (inactive).

On to `COc1ccc(NC(=O)CSc2nc3ncccc3[nH]2)c(OC)c1`, for which the max response, negative = inhibition was 22.9% (inactive).

As for `O=[N+]([O-])c1ccccc1SNc1ccccn1`, the max response, negative = inhibition is -25% (inactive).

With `COc1ccc(CCN2C(=O)C(C)=C(C)C2=O)cc1OC`, the max response, negative = inhibition is -14.3% (inactive).

Turning to `O=C(Nc1ccccc1Cl)/C(Cl)=C(\Cl)S(=O)c1ccccc1` (centres undefined), the Potency was 3.98 µM (active).

Take `Cc1ccnc(-n2sc3ccccc3c2=O)n1`: the Potency is 25.1 µM (active).

Take `Cc1ccc(CN2C(=O)SC(Nc3ccccc3)C2=O)cc1` (centres undefined): the max response, negative = inhibition is -7.63% (inactive).

As for `O=C(OCc1cc(Cl)ccc1OC(F)F)c1cccnc1`, the max response, negative = inhibition is 3.25% (inactive).

As to `CCOc1ccc(C(=O)N2CCN(CCc3ccccn3)CC2)cc1`, the max response, negative = inhibition was -7.3% (inactive).

Turning to `O=C(CSc1nccn1C1CCCC1)Nc1cc(C(F)(F)F)ccc1Cl`, the max response, negative = inhibition is 24.3% (inactive).

Regarding `O=C(/C=C/c1cccc(F)c1)NC1CC1`, the max response, negative = inhibition was 0.0804% (inactive).

Regarding `O=C1NN(c2ccccc2)C(=O)/C1=C/c1ccc(-c2cccc(C(=O)O)c2)o1`, the Potency is 89.1 µM (active).

Turning to `O=C(O)CSc1ccc(S(=O)(=O)N2CCCC2)cn1`, the max response, negative = inhibition was 10.8% (inactive).

`CN1C(=O)CN2CCc3ccccc3C2c2cc(Cl)ccc21` (centres undefined): the max response, negative = inhibition was -10.7% (inactive).

Take `COc1ccc(Br)cc1/C=N/Nc1ccc(S(=O)(=O)Nc2ccccc2C(=O)O)cc1[N+](=O)[O-]`: the Potency is 79.4 µM (active).

As for `COc1ccccc1-c1nc(N2CCN(C)CC2)c2ccccc2n1`, the max response, negative = inhibition is -9.82% (inactive).

As for `COc1cc(C(=O)Nc2ccc(OCc3cc(=O)n4ccc(C)cc4n3)cc2)cc(OC)c1OC`, the max response, negative = inhibition is 15.3% (inactive).

As to `Nc1scc[n+]1Cc1cccc2cccnc12`, the max response, negative = inhibition was 4.69% (inactive).

With `Cc1ccccc1NC(=O)CCOc1ccccc1`, the max response, negative = inhibition was -6.86% (inactive) and -22.6% (inactive).
